# Laboratory results: the supplement of paper PMC10849652
# Of roughly 8,800 targets only a part is listed; those with a hit were picked by preference. About 0.5% of all pairs of compound and target were hits. A number with no mark means an inactive call.
# Experiments:
# Experiment in all cases: log2 fold change, soluble protein after heating vs DMSO (PISA); higher = thermal stabilisation; K562 lysate, 10 uM; active = over 0.2 and 3.5 SD of the protein, either way, in both replicates (recomputed)
# nilotinib = compound: Cc1cn(-c2cc(NC(=O)c3ccc(C)c(Nc4nccc(-c5cccnc5)n4)c3)cc(C(F)(F)F)c2)cn1 [nilotinib]
# How it was run: (§1)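 A 30 min treatment with 10 μM compound was applied to crude K562 extract at 1 mg/mL protein in PBS pH 7.4 with 1 mM MgCl2. Heating for 3 min spanned 48°C-58°C, after which aliquots were pooled, adjusted to 0.5% NP-40 at 4°C and spun at 21,000xg for 90 min. TMTpro 16plex LC-MS/MS of the supernatant, with channel sums equalised, gave values recorded as log-two fold change in thermal stability against solvent controls, from duplicates.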
# [1] = compound: Cc1nc(Nc2n[nH]c3c2CN(C(=O)N[C@H](CN(C)C)c2ccccc2)C3(C)C)c2sccc2n1
# How it was run: as §1
# dasatinib = compound: Cc1nc(Nc2ncc(C(=O)Nc3c(C)cccc3Cl)s2)cc(N2CCN(CCO)CC2)n1 [dasatinib]
# How it was run: as §1
# [2] = compound: Cc1ncc(-c2ccnc(Nc3ccc(S(C)(=O)=O)cc3)n2)n1C(C)C
# How it was run: as §1
# [3] = compound: Cn1cc(-c2ccc3c(c2)CCN3C(=O)Cc2cccc(C(F)(F)F)c2)c2c(N)ncnc21
# How it was run: as §1
# quisinostat = compound: Cn1cc(CNCC2CCN(c3ncc(C(=O)NO)cn3)CC2)c2ccccc21 [quisinostat]
# How it was run: as §1
# tipifarnib = compound: Cn1cncc1[C@@](N)(c1ccc(Cl)cc1)c1ccc2c(c1)c(-c1cccc(Cl)c1)cc(=O)n2C [tipifarnib]
# How it was run: as §1
# [4] = compound: NC(=O)Nc1cc(-c2cccc(F)c2)sc1C(=O)N[C@H]1CCCNC1
# How it was run: as §1
# [5] = compound: NC(=O)c1cnc(N[C@@H]2CCCC[C@@H]2N)nc1Nc1cccc(-n2nccn2)c1
# How it was run: as §1
# [6] = compound: NC1(c2ccc(-c3nc4ccn5c(=O)[nH]nc5c4cc3-c3ccccc3)cc2)CCC1
# How it was run: as §1
# [7] = compound: NCC(=O)Nc1ccc(-n2nc(C(F)(F)F)cc2-c2ccc3c(ccc4ccccc43)c2)cc1
# How it was run: as §1
# vorinostat = compound: O=C(CCCCCCC(=O)Nc1ccccc1)NO [vorinostat]
# How it was run: as §1
# silmitasertib = compound: O=C(O)c1ccc2c(c1)nc(Nc1cccc(Cl)c1)c1ccncc12 [silmitasertib]
# How it was run: as §1
# [8] = compound: O=C1NC(=O)C(c2cnc3ccccn23)=C1c1cn2c3c(cc(F)cc13)CN(C(=O)N1CCCCC1)CC2
# How it was run: as §1
# entospletinib = compound: c1cn2cc(-c3ccc4cn[nH]c4c3)nc(Nc3ccc(N4CCOCC4)cc3)c2n1 [entospletinib]
# How it was run: as §1
# Chain of UniProt Q96AX1 (Q96AX1 whole entry, looked up): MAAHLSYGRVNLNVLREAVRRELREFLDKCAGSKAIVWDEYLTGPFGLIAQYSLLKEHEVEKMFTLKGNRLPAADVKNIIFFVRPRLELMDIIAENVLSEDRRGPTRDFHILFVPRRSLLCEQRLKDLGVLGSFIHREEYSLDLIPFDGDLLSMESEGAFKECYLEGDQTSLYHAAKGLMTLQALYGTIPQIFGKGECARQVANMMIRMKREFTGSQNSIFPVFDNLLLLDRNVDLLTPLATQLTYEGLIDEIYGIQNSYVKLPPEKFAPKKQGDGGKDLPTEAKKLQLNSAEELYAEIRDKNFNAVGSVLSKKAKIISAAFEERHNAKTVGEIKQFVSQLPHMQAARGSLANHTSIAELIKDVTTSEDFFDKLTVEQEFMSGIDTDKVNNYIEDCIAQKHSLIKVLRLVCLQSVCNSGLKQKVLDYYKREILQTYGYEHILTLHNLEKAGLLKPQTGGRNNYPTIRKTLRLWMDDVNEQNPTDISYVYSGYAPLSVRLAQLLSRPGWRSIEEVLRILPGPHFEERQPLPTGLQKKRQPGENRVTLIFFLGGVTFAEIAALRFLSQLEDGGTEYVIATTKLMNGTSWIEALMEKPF
# Chain of UniProt Q86UV5 (Q86UV5 whole entry, looked up): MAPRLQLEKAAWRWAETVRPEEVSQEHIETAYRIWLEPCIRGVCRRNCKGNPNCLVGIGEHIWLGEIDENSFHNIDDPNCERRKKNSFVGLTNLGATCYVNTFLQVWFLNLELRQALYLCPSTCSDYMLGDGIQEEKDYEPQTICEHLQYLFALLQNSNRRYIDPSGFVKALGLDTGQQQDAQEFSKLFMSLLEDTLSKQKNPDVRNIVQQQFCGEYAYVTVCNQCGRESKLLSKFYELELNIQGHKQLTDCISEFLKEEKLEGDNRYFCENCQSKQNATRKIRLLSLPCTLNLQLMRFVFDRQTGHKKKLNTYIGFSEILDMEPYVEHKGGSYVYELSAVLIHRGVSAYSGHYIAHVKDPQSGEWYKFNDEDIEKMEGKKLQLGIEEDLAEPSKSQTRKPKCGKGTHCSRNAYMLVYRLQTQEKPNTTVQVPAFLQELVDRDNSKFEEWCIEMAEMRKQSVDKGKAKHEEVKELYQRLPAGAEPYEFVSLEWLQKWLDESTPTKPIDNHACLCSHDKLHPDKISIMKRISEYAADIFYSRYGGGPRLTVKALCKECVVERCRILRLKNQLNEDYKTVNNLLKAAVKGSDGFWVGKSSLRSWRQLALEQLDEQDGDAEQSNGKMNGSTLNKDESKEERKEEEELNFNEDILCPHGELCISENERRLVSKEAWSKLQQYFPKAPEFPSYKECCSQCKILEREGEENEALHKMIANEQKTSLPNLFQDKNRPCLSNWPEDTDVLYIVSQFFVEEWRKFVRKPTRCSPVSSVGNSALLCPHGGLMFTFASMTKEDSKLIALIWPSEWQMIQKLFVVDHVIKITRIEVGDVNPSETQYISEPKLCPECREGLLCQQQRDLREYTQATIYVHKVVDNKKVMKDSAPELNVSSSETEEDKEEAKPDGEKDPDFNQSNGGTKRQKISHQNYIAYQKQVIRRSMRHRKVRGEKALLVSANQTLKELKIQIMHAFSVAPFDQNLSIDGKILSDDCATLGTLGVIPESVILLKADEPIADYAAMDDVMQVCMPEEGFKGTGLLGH
# Chain of UniProt O75362 (O75362 whole entry, looked up): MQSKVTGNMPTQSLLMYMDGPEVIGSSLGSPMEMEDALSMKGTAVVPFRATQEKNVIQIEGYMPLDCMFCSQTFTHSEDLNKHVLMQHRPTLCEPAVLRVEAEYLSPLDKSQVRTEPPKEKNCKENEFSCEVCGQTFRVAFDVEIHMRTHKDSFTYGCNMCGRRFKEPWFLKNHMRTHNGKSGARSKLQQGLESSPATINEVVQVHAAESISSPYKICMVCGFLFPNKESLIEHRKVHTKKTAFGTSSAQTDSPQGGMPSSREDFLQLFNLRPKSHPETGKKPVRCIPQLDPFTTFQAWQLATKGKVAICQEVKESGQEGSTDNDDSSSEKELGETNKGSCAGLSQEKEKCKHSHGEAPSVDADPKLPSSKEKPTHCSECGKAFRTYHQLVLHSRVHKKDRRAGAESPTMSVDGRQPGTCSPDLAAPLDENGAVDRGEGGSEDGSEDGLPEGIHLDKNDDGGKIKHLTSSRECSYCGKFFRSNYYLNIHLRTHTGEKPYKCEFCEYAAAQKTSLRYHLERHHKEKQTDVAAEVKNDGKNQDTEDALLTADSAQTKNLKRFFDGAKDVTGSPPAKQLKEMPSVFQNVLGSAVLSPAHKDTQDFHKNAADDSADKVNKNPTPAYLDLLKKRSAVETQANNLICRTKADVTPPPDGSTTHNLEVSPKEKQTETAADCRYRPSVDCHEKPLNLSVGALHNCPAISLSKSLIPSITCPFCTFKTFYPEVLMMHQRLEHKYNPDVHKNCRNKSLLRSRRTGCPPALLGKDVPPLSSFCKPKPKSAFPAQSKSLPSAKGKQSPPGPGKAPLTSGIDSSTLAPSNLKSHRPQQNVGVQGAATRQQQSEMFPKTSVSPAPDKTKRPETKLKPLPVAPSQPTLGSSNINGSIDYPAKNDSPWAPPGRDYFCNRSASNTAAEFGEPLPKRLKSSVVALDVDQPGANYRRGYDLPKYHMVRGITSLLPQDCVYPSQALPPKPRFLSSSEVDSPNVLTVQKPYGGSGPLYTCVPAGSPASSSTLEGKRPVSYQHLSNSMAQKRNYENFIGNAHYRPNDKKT
# Chain of UniProt P04004 (P04004 whole entry, looked up): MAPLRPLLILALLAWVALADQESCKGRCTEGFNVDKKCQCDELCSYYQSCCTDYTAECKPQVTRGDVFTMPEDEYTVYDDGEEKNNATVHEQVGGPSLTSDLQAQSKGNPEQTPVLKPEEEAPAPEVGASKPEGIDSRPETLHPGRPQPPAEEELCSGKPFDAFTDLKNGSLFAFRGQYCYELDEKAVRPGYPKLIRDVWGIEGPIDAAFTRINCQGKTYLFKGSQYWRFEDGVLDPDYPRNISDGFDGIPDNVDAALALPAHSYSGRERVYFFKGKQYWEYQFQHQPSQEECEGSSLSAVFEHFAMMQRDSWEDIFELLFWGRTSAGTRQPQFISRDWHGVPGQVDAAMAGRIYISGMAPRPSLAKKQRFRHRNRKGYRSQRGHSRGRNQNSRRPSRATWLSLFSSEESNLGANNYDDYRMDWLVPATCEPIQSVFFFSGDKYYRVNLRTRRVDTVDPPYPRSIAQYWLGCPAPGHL
# Chain of UniProt Q9H9H4 (Q9H9H4 whole entry, looked up): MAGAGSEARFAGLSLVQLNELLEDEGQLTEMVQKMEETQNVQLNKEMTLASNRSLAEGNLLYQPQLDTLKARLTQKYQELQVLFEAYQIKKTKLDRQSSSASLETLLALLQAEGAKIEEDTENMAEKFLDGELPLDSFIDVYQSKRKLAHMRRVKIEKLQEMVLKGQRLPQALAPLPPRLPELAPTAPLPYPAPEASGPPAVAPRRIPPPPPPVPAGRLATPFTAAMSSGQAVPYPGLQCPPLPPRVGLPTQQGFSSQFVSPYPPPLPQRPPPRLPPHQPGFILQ
# Chain of UniProt Q9Y484 (Q9Y484 whole entry, looked up): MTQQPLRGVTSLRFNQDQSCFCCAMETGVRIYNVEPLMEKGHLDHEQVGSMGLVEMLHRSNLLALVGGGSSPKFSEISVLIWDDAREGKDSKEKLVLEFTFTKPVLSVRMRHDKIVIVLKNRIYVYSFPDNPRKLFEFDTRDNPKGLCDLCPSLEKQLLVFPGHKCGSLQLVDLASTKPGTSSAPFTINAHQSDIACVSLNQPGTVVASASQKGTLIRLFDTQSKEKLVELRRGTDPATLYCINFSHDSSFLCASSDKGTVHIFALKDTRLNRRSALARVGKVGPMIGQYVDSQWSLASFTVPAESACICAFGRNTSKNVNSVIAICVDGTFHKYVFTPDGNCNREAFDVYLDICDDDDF
# Chain of UniProt Q9UKW4 (Q9UKW4 whole entry, looked up): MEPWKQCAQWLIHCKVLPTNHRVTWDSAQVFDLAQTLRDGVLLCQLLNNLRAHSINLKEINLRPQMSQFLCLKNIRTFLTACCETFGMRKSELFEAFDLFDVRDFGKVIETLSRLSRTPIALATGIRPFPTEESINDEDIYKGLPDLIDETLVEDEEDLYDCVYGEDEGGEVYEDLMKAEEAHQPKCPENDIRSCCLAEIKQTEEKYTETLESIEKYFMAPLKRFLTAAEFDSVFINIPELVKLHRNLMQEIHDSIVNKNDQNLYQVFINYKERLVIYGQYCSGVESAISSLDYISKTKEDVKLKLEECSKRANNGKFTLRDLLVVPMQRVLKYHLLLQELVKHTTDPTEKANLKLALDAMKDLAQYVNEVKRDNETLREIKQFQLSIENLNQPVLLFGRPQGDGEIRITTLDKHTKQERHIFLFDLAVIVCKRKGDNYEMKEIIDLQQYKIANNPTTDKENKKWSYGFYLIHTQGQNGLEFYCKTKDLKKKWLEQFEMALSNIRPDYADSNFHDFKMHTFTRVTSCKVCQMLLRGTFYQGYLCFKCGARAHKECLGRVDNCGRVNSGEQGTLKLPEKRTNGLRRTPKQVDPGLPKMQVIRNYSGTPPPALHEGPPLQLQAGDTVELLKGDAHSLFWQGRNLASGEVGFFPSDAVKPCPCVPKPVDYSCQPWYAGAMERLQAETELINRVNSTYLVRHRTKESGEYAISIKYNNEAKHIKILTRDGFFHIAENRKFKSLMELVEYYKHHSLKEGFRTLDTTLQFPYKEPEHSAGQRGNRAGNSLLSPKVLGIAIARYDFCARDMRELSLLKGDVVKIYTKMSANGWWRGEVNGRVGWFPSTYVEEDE
# Chain of UniProt Q9BQA1 (Q9BQA1 whole entry, looked up): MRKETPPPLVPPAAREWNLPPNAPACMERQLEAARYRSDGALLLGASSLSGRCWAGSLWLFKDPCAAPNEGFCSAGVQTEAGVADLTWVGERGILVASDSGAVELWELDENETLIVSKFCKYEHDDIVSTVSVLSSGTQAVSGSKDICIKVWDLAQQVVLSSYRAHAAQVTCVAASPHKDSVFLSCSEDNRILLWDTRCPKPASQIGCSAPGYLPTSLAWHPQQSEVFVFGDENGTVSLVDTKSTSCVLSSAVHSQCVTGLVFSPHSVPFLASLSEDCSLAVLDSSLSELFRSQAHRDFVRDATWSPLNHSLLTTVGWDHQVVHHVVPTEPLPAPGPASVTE
Target,log2 fold change (nilotinib),log2 fold change [1],log2 fold change (dasatinib),log2 fold change [2],log2 fold change [3],log2 fold change (quisinostat),log2 fold change (tipifarnib),log2 fold change [4],log2 fold change [5],log2 fold change [6],log2 fold change [7],log2 fold change (vorinostat),log2 fold change (silmitasertib),log2 fold change [8],log2 fold change (entospletinib)
WDR77 (UniProt Q9BQA1),0.056,0.028,0.093,0,-0.013,0.014,0.048,0.006,-0.008,0.039,-0.052,-0.067,0.041,-0.01,0.006
XPO1 (UniProt O14980),0.011,-0.011,-0.038,-0.014,0.021,-0.007,-0.009,0.021,0.011,0.006,0.009,-0.233 (active),0.003,-0.001,0.036
VPS54 (UniProt Q9P1Q0),0.013,-0.041,-0.112,0.205,0.146,-0.409 (active),-0.111,0.065,0.089,-0.121,0.112,-0.055,-0.001,0.002,0.007
UQCRC2 (UniProt P22695),0.034,-0.028,0,0.004,-0.043,0.007,-0.011,0.02,-0.008,0.011,0.01,0.123,-0.013,0.03,0.007
VARS (UniProt P26640),-0.012,-0.004,-0.072,0,0.06,-0.021,0.012,0.045,0.001,-0.028,0.006,-0.275 (active),0.063,0.022,0.024
VPS33A (UniProt Q96AX1),-0.007,-0.004,-0.007,-0.027,0.045,-0.018,-0.006,0.041,0.021,-0.034,0.011,-0.222 (active),0.025,0.007,-0.018
VPS13C (UniProt Q709C8),0.138,0.043,-0.011,-0.069,-0.039,-0.034,-0.177,-0.009,-0.028,-0.05,0.005,0.062,-0.033,0.027,-0.051
WDR45 isoform 2 (UniProt Q9Y484),0.04,-0.01,-0.085,-0.027,0.049,0.06,0.009,0.013,-0.042,-0.028,0.018,0.025,0.016,0,0.009
VPS41 (UniProt P49754),0.034,0.014,-0.038,0.001,0.057,-0.048,-0.029,0.029,0.001,-0.009,-0.025,-0.471 (active),0.004,-0.018,0.007
USP48 (UniProt Q86UV5),-0.016,-0.045,-0.016,-0.032,0.005,0.19,0.033,-0.077,0.005,-0.012,-0.054,-0.528 (active),0.07,0.034,-0.102
ZNHIT6 (UniProt Q9NWK9),-0.023,0,-0.037,-0.005,0.004,-0.04,0.014,0.087,0.028,-0.022,0.001,-0.218 (active),-0.041,0.002,-0.062
VPS18 (UniProt Q9P253),-0.013,-0.029,-0.016,0.003,-0.005,-0.018,-0.05,0.029,0.01,-0.019,-0.016,-0.386 (active),0.04,0.015,-0.006
ZMYM2 (UniProt Q9UBW7),-0.04,0.001,-0.023,-0.007,0.035,-0.082,0.08,0.056,0.099,-0.033,-0.125,-0.609 (active),0.034,0.019,0.069
WRN (UniProt Q14191),-0.027,-0.018,-0.108,-0.004,0.022,-0.042,-0.005,0.03,0.089,-0.013,0.003,-0.282 (active),0.035,-0.013,-0.005
ZNF217 (UniProt O75362),0.06,0.026,0.001,0.054,-0.057,-0.179,-0.086,0.014,0.021,-0.075,0,-0.301 (active),0.047,-0.054,-0.061
VAV3 isoform 4 (UniProt Q9UKW4),0.155,-0.028,-0.061,-0.055,0.08,0.121,-0.012,-0.017,-0.054,0.038,0.128,-0.358,0.148,-0.115,0.295
VTN (UniProt P04004),0.04,0.064,0.019,-0.102,0,0.022,-0.092,0.006,-0.063,-0.03,0.126,-0.07,-0.076,-0.085,-0.146
VPS39 (UniProt Q96JC1),0.03,-0.008,-0.044,0.024,-0.003,-0.046,0.002,0.005,-0.008,-0.003,0.009,-0.194,0.01,-0.005,0.013
VPS37B (UniProt Q9H9H4),0.025,-0.078,-0.024,0.046,-0.01,-0.05,-0.002,-0.024,-0.005,0,0.029,-0.349 (active),0.045,-0.035,-0.058
YES1 (UniProt P07947),0.043,0.008,0.154,-0.104,-0.087,-0.084,-0.157,0.589 (active),0.032,0.054,0.09,-0.067,-0.187,-0.054,0.038
USP48 isoform 8 (UniProt Q86UV5),0.018,0.008,0.001,0,0.015,-0.04,-0.011,0.008,-0.001,-0.024,0.014,-0.474 (active),0.009,-0.022,0.021
